Records with an inconclusive call do not appear. Where a call stands in place of a potency, no number is given. A number with no mark means an inactive call. Active and inactive are the calls of the source. Calls come from the whole dose curve; as a rule, active = well fitted cell-killing curve with a large enough effect; inconclusive = small, poorly fitted or top-dose-only effect, or effect the other way; inactive = no such curve, though single readings can be large or run the other way.
Assay: Viability qHTS for spleen associated tyrosine kinase inhibitor (SYKi) naive MV4-11 cells (AID 1963823); note: nearly all actives have a fitted effect of over 40% in size
Conditions: MV4-11 AML viability, CellTiter-Glo luminescence, 72 h; series mostly up to 45 µM
How it was run: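 SYKi-naive MV4-11 AML cells, 500 per well, were exposed to library compounds for 72 hr at 37 C, 5% CO2. Viability was then read by CellTiter-Glo luminescence after 10 min at room temperature.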
Potency is the fitted concentration of half-maximal effect.

**Q.** With O=C(O)c1cc(-c2c(-c3ccccc3)nn3ccccc23)n[nH]c1=O as the compound, how does the Potency read?
**A.** The Potency was “inactive”.

**Q.** For COc1ccccc1-c1cc(Nc2cccc(CS(N)(=O)=O)c2)ncn1, which Potency is on record?
**A.** Its Potency is 9.2 µM (active).

**Q.** Which Potency does the source give for C=C1C(=O)OC2CC(C)C(CCC(C)=O)=CCC12 (stereo not drawn) here?
**A.** The Potency was 8.2 µM (active).

**Q.** Which Potency does the source give for COc1cc(C(C)=O)c(OC)c2c1OC(C)(C)C=C2 here?
**A.** Its Potency is “inactive”.

**Q.** Which Potency does the source give for C=C1CC2[C@]3(C)C(=C(O)C(=O)[C@@]2(C)[C@]2(C(=O)OC)C(=O)C(C)OC(=O)[C@@]12C)C(C)(C)C(=O)CC3O (stereo partly drawn) here?
**A.** The Potency was “inactive”.

**Q.** For CCC(C)/C=C(C)/C=C/C1=CC2=C(Cl)C(=O)C(C)(OC(C)=O)C(=O)C2=CN1C(CC(=O)O)C(=O)O (stereo not drawn), which Potency is on record?
**A.** The Potency was “inactive”.

**Q.** Which viability (% of control) does the source give for CC(C)=CC1C[C@](C)(O)[C@@H]2[C@H]3CCC4[C@@]5(C)CC[C@H](O[C@@H]6OC[C@H](O)[C@H](O[C@@H]7O[C@H](CO[C@@H]8O[C@H](CO)[C@@H](O)[C@H](O)[C@H]8O)[C@@H](O)[C@H](O)[C@H]7O)[C@H]6O[C@@H]6O[C@@H](C)[C@H](O)[C@@H](O)[C@H]6O)C(C)(C)[C@@H]5CC[C@@]4(C)[C@@]34CO[C@@]2(C4)O1 (stereo partly drawn) here?
**A.** Its viability (% of control) is 74.2% [at 9.25 µM].

**Q.** Which Potency does the source give for CC(O)C1CCC2C3CCC4CC(OC5OC(C(=O)O)C(O)C(O)C5O)CCC4(C)C3CCC12C (stereo not drawn) here?
**A.** Its Potency is “inactive”.

**Q.** With Cc1nc(NC(=O)N2CCCC2C(N)=O)sc1-c1ccnc(C(C)(C)C(F)(F)F)c1 (stereo not drawn) as the compound, how does the Potency read?
**A.** The Potency was 18.6 µM (active).

**Q.** Which Potency does the source give for CC(=O)/C=C/C1(O)C(C)=CC(=O)CC1(C)C (stereo not drawn) here?
**A.** Its Potency is “inactive”.

**Q.** Which Potency does the source give for COC1C(CO)OC(n2cnc3c(=O)[nH]cnc32)C1O (stereo not drawn) here?
**A.** Its Potency is “inactive”.

**Q.** Which Potency does the source give for O=C(Nc1cnc(Cl)nc1)c1ccc(F)c(F)c1 here?
**A.** The Potency was “inactive”.

**Q.** For Cc1c(-c2ccnc(Nc3cc(Br)cc(C(F)(F)F)c3)n2)sc(=O)n1C, which Potency is on record?
**A.** Its Potency is “inactive”.

**Q.** For CC(=O)C1=CCC2C3CCC4CC(O[C@@H]5O[C@H](CO)[C@@H](O[C@@H]6O[C@@H](C)[C@H](O)[C@@H](O)[C@H]6O)[C@H](O)[C@H]5O[C@@H]5O[C@H](CO)[C@@H](O)[C@H](O)[C@H]5O)CCC4(C)C3CCC12C (stereo partly drawn), which Potency is on record?
**A.** The Potency was “inactive”.

**Q.** Which Potency does the source give for CC1CCC2(C)C(CC(O)C(O)C23CO3)C1(C)CCC1=CC(O)OC1=O (stereo not drawn) here?
**A.** The Potency was “inactive”.

**Q.** For CC1=CC(=O)C(=C(C)C)CC2C(C)(O)CCC12O (stereo not drawn), which Potency is on record?
**A.** Its Potency is “inactive”.

**Q.** With CC(CO[C@@H]1O[C@H](COC(=O)/C=C/c2ccc(O)c(O)c2)[C@@H](O)[C@H](O)[C@H]1O)C1(O)COC(=O)C1 (stereo partly drawn) as the compound, how does the Potency read?
**A.** The Potency was “inactive”.

**Q.** For O=S(=O)(O)c1ccc(Nc2ncnc3c2ncn3[C@@H]2O[C@H](CO)[C@@H](O)[C@H]2O)cc1, which Potency is on record?
**A.** The Potency was “inactive”.

**Q.** Which Potency does the source give for COc1cc(N)c(Cl)cc1C(=O)NC[C@@H]1CCN2CCC[C@@H]12 here?
**A.** The Potency was “inactive”.

**Q.** For N#Cc1cccc(-c2nc(-c3cccnc3)no2)c1, which Potency is on record?
**A.** The Potency was “inactive”.

**Q.** With N#Cc1ccc2ncnc(NCCc3ccccc3)c2c1 as the compound, how does the Potency read?
**A.** Its Potency is 8.2 µM (active).

**Q.** Which Potency does the source give for COc1ccccc1-n1c(SCC(=O)Nc2nc3ccc(C)cc3s2)nc2c(c1=O)SCC2 here?
**A.** The Potency was “inactive”.

**Q.** Which Potency does the source give for OC[C@@]1(O)CO[C@@H](OC[C@H]2O[C@@H](Oc3c[nH]c4ccccc34)[C@H](O)[C@@H](O)[C@@H]2O)[C@@H]1O here?
**A.** The Potency was “inactive”.

**Q.** Which Potency does the source give for COc1cc(C)c(C(=O)O[C@H]2[C@@H](OC(C)=O)[C@H](n3ccc(=O)[nH]c3=O)O[C@@H]2CO)c(OC)c1 here?
**A.** Its Potency is “inactive”.

**Q.** For CC1=CC(=O)C(C(C)C)=CC1=O, which Potency is on record?
**A.** The Potency was “inactive”.

**Q.** Which Potency does the source give for C=C1[C@H](OC(C)=O)[C@H]2[C@@H](OC(C)=O)C(C)C[C@]2(OC(C)=O)C(=O)[C@H](C)/C=C/C(C)(C)C(=O)[C@H](OC(=O)C(C)C)[C@H]1OC(C)=O (stereo partly drawn) here?
**A.** Its Potency is “inactive”.

**Q.** For COc1ccc(CNCc2cccc3ccccc23)cc1, which Potency is on record?
**A.** The Potency was “inactive”.

**Q.** With Cc1c(C(=O)Nc2ccc(N3CCC(N4CCOCC4)CC3)c(C#N)c2)cnn1-c1ccc(Cl)cc1 as the compound, how does the Potency read?
**A.** The Potency was 0.116 µM (active).

— PubChem BioAssay (NCATS)
